What was measured:
Test in all cases: log2 ratio of Biotin-Ahx-Ub-VS probe labelling (fragment/DMSO); higher = less target engagement (more negative = stronger competition), active = hit call of the paper (q ≤ 0.05, log2 ratio ≤ -1)
Conditions in all cases: compound concentration: 200 uM; treatment time: 3 h
[1] = biological target: T1, USP42 (UniProt Q9H9J4)
T1 sequence (whole entry): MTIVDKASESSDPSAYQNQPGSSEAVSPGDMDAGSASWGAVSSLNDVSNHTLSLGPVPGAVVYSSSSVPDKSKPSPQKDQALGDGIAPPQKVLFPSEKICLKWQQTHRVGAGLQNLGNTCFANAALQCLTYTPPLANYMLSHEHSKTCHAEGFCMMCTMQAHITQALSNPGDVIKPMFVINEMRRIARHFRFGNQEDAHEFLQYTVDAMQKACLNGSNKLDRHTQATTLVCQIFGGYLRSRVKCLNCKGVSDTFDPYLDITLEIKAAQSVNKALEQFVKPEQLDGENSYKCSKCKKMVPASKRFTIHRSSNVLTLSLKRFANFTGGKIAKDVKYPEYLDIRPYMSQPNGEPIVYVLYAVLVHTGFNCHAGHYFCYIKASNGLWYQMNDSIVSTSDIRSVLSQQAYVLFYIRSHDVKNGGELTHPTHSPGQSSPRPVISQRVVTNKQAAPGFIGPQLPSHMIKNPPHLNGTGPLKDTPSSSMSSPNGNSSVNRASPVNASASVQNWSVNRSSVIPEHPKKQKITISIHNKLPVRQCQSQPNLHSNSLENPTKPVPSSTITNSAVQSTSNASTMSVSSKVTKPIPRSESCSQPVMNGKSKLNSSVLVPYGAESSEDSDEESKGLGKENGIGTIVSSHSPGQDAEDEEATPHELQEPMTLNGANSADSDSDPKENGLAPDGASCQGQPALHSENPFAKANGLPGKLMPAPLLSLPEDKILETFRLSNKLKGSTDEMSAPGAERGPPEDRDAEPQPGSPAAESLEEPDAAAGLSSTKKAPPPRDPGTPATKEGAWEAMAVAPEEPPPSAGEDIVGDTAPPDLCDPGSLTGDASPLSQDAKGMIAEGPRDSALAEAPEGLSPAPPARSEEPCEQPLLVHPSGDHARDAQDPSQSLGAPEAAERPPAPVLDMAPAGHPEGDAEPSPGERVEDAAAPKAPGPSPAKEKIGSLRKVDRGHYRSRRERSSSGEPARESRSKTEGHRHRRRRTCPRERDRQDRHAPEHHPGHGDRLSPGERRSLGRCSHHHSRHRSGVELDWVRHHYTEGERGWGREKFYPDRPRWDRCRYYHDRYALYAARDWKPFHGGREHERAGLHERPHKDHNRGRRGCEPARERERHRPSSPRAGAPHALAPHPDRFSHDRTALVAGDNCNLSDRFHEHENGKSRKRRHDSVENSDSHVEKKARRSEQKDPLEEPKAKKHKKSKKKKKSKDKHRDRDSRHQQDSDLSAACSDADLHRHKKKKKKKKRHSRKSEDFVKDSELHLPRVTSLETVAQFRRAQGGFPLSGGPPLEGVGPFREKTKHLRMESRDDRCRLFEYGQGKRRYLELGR
Method in brief: (§1)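 Labelled DUBs from HEK293T lysate were NeutrAvidin-enriched, digested with LysC and trypsin, and run by diaPASEF LC-MS/MS. Before that, each 495 µg sample in Tris/CHAPS/IGEPAL buffer with protease inhibitors was treated in triplicate with fragment at 200 µM or vehicle for 3 h, then with Biotin-Ahx-Ub-VS at 0.5 µM final for 1 h. Values are average log2 ratios of fragment over vehicle by unpaired t-test, based on global-median-normalised Spectronaut label-free quantities from proteins with ≥2 unique peptides.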

[2] = biological target: USP46 (UniProt P62068)
Sequence of USP46 (P62068 whole entry): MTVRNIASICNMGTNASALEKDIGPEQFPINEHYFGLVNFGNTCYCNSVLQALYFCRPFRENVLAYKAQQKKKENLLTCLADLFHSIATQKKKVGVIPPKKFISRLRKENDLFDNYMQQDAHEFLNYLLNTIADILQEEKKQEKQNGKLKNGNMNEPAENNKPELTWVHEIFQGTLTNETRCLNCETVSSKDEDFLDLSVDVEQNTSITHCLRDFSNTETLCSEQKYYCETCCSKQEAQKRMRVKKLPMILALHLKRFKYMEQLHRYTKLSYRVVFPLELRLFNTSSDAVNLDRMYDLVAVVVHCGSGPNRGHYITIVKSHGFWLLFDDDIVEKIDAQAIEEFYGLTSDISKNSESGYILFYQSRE
Method in brief: as §1

[3] = biological target: T2, USP47 (UniProt Q96K76)
T2 sequence (whole entry): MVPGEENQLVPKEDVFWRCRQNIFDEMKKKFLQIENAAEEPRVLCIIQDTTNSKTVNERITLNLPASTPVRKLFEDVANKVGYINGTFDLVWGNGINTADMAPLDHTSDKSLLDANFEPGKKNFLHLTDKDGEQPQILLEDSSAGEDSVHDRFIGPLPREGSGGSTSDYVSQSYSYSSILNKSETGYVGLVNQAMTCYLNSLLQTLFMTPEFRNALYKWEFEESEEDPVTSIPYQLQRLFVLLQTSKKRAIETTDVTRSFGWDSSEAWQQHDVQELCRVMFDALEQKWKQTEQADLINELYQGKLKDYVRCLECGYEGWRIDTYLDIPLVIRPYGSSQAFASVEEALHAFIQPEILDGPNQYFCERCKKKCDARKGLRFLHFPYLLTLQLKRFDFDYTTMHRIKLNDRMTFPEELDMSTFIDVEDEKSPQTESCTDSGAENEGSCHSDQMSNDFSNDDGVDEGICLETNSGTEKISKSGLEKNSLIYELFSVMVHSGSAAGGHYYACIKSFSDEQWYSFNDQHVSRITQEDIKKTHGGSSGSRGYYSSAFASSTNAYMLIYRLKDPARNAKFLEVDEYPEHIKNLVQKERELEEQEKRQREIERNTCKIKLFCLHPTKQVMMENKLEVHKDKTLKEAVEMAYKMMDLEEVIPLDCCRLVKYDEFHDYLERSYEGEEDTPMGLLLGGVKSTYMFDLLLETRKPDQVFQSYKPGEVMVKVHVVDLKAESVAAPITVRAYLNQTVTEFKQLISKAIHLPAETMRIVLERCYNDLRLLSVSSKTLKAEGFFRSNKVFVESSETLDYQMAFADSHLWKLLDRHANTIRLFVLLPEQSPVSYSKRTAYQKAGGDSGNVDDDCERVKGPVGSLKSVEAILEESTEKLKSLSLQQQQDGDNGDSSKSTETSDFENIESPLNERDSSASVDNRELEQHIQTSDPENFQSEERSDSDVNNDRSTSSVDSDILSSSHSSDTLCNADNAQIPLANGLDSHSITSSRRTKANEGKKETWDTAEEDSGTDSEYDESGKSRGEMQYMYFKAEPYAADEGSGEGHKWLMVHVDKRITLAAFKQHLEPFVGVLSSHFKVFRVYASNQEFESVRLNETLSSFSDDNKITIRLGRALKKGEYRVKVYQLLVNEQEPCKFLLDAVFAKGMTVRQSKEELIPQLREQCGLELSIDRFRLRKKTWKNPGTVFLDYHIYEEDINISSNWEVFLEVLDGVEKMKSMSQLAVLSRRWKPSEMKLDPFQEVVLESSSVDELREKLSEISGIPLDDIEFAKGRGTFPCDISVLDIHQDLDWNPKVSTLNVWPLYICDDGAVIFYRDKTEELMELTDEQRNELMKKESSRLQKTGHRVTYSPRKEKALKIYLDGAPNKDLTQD
Method in brief: as §1

[4] = biological target: T3, USP48 (UniProt Q86UV5)
T3 sequence (whole entry): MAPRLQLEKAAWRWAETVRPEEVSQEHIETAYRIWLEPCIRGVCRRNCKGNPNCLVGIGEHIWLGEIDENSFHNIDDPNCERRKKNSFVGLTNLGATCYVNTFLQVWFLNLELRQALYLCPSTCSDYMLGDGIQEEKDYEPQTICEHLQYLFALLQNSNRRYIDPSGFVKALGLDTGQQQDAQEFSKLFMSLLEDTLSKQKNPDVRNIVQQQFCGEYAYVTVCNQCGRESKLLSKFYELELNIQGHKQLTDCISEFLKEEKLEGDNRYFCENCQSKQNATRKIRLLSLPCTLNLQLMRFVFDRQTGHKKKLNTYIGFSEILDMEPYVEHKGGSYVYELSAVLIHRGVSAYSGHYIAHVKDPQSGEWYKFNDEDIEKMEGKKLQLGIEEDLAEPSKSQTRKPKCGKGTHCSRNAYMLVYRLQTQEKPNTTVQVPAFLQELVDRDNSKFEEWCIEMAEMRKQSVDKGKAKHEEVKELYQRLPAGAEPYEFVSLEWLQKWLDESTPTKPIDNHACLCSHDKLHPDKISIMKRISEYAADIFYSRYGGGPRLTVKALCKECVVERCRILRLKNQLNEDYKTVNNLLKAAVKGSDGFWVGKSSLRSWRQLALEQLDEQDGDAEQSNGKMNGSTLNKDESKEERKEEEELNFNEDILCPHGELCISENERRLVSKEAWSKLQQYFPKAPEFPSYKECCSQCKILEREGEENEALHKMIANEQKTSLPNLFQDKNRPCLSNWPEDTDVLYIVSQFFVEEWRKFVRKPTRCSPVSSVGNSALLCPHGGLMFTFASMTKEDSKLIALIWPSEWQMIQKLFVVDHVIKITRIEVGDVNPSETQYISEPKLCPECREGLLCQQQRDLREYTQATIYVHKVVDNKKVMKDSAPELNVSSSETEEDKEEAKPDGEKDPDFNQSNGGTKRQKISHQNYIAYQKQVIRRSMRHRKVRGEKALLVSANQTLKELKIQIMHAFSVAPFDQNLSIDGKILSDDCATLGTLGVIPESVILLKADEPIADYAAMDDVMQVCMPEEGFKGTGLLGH
Method in brief: as §1

[5] = biological target: T4, USP5 (UniProt P45974)
T4 sequence (whole entry): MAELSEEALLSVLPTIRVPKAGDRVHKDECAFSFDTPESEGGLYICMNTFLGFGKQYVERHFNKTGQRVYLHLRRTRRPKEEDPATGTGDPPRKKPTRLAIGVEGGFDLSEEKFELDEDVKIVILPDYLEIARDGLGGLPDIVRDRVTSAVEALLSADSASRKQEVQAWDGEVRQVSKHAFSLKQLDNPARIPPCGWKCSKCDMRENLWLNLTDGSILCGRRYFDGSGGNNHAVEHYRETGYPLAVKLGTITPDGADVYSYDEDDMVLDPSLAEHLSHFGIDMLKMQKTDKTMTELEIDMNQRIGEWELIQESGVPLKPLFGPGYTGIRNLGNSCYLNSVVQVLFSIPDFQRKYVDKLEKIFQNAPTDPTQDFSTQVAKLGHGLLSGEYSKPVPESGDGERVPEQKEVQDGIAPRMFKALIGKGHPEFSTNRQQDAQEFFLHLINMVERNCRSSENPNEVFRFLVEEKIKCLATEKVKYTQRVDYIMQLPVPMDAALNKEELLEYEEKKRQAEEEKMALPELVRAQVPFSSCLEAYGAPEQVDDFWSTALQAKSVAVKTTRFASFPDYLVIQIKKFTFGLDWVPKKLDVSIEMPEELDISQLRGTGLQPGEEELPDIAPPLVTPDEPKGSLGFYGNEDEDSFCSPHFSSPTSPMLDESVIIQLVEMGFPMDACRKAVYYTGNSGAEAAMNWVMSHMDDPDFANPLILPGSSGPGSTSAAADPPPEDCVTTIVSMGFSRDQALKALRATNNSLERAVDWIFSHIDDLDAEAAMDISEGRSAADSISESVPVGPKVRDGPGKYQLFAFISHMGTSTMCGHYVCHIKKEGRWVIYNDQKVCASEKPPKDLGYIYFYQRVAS
Method in brief: as §1

[6] = biological target: USP54 (UniProt Q70EL1)
Sequence of USP54 (Q70EL1 whole entry): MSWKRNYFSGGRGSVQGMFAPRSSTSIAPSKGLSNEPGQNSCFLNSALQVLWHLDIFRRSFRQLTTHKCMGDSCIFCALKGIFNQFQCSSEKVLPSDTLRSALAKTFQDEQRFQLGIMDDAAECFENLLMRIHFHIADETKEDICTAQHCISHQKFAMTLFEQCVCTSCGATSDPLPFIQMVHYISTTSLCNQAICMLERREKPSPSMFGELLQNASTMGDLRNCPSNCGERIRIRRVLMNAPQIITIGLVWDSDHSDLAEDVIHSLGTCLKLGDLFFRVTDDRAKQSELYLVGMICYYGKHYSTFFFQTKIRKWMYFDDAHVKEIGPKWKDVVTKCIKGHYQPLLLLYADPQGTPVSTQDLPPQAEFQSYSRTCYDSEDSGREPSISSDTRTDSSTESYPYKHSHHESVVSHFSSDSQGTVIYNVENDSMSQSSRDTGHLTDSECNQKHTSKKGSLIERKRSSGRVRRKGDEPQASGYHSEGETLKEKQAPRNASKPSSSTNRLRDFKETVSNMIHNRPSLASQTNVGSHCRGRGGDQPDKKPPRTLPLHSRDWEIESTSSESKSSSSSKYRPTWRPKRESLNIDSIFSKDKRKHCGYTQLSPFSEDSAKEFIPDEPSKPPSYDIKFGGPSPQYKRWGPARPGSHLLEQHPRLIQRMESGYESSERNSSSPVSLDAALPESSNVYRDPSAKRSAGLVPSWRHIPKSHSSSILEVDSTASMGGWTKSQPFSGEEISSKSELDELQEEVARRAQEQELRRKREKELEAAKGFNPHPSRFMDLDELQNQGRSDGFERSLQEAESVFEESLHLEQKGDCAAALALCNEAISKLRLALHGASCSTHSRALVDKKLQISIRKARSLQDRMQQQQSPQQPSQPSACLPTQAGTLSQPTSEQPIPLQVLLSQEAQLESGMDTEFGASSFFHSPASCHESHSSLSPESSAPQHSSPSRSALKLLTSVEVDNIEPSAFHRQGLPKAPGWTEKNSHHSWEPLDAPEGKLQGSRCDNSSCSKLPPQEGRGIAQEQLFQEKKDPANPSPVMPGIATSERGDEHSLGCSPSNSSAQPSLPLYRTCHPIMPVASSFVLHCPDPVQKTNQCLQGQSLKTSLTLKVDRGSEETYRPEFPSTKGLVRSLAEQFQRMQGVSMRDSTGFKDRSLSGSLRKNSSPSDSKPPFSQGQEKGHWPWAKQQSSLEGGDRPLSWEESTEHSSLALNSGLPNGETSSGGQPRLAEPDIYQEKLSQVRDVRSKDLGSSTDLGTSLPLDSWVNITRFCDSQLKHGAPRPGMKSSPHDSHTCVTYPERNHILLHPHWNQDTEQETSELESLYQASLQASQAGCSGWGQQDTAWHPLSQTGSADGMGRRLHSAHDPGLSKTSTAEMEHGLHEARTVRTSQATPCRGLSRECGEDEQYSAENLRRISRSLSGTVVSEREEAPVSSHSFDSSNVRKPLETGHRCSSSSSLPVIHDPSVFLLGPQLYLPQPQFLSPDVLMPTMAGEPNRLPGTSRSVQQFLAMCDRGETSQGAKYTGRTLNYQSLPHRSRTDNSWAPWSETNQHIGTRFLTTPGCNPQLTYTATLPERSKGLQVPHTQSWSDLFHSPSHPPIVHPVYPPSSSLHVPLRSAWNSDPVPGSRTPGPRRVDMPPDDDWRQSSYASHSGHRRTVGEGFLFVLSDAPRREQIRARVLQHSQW
Method in brief: as §1

[7] = biological target: USP7 (UniProt Q93009)
Sequence of USP7 (Q93009 whole entry, looked up): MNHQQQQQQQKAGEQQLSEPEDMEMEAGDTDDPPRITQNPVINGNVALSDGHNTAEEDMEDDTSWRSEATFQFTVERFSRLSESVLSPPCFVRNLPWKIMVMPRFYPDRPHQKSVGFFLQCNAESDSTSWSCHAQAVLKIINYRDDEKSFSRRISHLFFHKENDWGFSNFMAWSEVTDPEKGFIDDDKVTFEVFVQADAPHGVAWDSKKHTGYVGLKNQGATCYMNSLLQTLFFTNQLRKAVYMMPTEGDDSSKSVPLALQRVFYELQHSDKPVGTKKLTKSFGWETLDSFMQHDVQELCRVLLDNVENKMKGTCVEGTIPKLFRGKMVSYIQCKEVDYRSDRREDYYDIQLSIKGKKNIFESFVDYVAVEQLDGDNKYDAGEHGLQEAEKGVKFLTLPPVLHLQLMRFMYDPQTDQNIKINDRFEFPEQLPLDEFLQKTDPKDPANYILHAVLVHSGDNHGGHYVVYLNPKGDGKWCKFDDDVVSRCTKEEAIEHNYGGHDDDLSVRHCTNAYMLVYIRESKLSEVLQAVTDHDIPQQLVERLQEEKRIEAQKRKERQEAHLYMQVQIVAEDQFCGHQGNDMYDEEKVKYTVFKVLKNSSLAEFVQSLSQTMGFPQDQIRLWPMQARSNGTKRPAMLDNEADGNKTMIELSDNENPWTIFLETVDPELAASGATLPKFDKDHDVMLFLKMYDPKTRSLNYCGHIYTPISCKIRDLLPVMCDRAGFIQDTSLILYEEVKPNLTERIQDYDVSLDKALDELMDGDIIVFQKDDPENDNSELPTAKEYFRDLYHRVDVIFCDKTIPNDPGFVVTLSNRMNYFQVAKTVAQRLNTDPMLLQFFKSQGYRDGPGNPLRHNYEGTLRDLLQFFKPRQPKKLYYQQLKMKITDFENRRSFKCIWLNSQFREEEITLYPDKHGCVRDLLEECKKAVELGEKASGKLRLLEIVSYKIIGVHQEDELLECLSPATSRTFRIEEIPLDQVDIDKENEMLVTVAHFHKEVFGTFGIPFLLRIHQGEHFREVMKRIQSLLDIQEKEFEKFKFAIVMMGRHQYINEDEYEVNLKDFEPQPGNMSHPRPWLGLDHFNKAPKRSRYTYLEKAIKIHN
Method in brief: as §1

[8] = biological target: T5, USP8 (UniProt P40818)
T5 sequence (whole entry): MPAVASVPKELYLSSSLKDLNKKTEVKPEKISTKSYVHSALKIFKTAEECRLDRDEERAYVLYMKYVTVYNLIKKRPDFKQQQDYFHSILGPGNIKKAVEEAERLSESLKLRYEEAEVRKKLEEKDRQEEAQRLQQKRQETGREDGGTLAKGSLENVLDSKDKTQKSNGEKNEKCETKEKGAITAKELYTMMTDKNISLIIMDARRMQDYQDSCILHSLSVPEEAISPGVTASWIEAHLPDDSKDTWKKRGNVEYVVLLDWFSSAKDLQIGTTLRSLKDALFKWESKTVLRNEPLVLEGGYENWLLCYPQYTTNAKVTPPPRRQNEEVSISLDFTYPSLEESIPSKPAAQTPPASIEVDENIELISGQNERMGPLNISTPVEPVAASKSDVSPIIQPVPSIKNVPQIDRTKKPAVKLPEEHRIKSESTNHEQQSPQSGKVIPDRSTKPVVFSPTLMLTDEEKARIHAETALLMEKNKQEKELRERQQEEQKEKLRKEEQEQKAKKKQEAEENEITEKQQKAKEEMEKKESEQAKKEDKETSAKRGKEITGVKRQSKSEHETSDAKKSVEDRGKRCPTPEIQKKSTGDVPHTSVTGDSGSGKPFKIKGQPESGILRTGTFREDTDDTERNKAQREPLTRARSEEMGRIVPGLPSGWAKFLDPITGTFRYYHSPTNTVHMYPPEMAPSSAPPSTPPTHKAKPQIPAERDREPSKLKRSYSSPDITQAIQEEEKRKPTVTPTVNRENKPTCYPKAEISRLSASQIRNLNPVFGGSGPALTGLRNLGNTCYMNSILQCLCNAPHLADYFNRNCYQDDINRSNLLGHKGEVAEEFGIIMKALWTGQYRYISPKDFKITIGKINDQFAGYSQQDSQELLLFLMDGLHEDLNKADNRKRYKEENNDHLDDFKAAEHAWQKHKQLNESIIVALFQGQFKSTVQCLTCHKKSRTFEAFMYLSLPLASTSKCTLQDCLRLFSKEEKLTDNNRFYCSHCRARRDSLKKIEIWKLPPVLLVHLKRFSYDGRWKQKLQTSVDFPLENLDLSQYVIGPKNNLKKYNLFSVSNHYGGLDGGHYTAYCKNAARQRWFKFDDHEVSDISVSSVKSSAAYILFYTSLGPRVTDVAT
Method in brief: as §1

[9] = biological target: USP9X (UniProt Q93008)
Method in brief: as §1

[10] = biological target: UniProt O00487
Sequence of UniProt O00487 (O00487 whole entry): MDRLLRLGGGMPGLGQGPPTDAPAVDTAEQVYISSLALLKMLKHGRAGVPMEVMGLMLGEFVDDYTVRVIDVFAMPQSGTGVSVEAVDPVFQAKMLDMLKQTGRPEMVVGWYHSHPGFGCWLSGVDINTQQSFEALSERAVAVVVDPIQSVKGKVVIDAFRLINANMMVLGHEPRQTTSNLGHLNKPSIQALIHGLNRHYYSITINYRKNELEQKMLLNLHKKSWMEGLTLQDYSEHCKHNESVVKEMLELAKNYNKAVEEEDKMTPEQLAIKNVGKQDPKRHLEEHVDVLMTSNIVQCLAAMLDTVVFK
Method in brief: as §1

Measured: log2 ratio of Biotin-Ahx-Ub-VS probe labelling

Cl.O=C(CCl)NCCc1ncc(F)cc1F
inactive: [1] -0.132 | [2] -0.0594 | [3] 0.122 | [4] -0.466 | [5] -0.0776 | [6] -0.439 | [7] -0.34 | [8] -0.607 | [9] -0.419 | [10] -0.24

Reference: the supplement of paper PMC11732987, “Enantioselective OTUD7B fragment discovery through chemoproteomics screening and high-throughput optimisation” (Communications Chemistry, 2025)
